About 950 (1.4%) of roughly 69,000 compounds showed an effect of 50% or more. Many of the other results were omitted from the sample, so strong results are more common in it than they were.
Test system: Mycobacterium tuberculosis
Test: Cornell M. t heat shock assay; note: in the data most compounds retested in dose-response had high values
Type: functional, organism-based
Design: dose or concentration left out as unconfirmed

In order of falling “Percent Effect” value:
1. Cc1cccnc1NCCNc1cc(C(C)C)nc2ccnn12  97.5%
2. CC(C)c1ncc2c(n1)CN(Cc1noc(-c3ccccc3)n1)CC2  59.47%
3. c1ccc(COC2CCN(c3cncc(-n4cccn4)n3)CC2)cc1  53.35%
4. CN(C)C1CCN(C(=O)c2cc(-c3ccn(C)n3)n3ccccc23)CC1.O=C(O)C(F)(F)F  44.75%
5. N#Cc1ccc(N2CCC3(CC2)CC(N2CCOCC2)CO3)cc1.O=C(O)C(F)(F)F (stereo not given)  25.96%
6. CC(C)c1ncc2c(n1)CN(Cc1nc(Cc3ccccc3)no1)CC2  21.5%
7. CCOC1COC2(CCN(Cc3cccnc3OC)CC2)C1.O=C(O)C(F)(F)F.O=C(O)C(F)(F)F (stereo not given)  16.61%
8. Cc1cc(NCCNc2ncccc2C)n2nc(C)cc2n1  16.17%
9. CC(=O)N1C[C@@H]2CC[C@H](C1)N(S(=O)(=O)c1ccc(F)cc1Cl)C2  10.85%
10. C[C@@H]1CN(Cc2ccoc2)C[C@]12CCN(CC(=O)N(C)C)C2=O.O=C(O)C(F)(F)F  10.48%
11. Cc1ccc(-c2nc(CN3CCc4cnc(C)nc4C3)no2)cc1  7.068%
12. c1ccc(C2CCCN(c3cncc(-n4cccn4)n3)CC2)cc1 (stereo not given)  6.437%
13. CCOc1ccc(C2C3=C(O)OCC3=Nc3nc(SC)nc(N)c32)cc1 (stereo not given)  5.942%
14. CC(C)N1CCc2c(C(=O)N3CCOCC3)nn(C)c2C1.O=C(O)C(F)(F)F  1.567%
15. Cl.NCc1ccc(Oc2ccc(F)c(F)c2)cc1C(F)(F)F  1.199%
16. Cc1nc(C2CCNC2)nc2c1CCC(=O)N2CC(C)C.Cl (stereo not given)  -0.8245%
17. c1ccc(C2CCN(c3cncc(-n4cccn4)n3)CC2)cc1  -1.073%
18. CCC(C)N1Cc2c(C(=O)N3CCOCC3)nn(C)c2C1.O=C(O)C(F)(F)F (stereo not given)  -5.344%
19. Cc1cnc(C(=O)N2C[C@H]3CC[C@@H]2CN(c2cnccn2)C3)cn1  -7.052%
20. Cc1cccc(CN2CCOCC3(CCN(C4CCOCC4)C3)C2)c1.O=C(O)C(F)(F)F.O=C(O)C(F)(F)F (stereo not given)  -7.998%
21. Cc1cc2nc(C(C)C)cc(NCCNc3ncccc3C)n2n1  -16.57%
22. CC(C)N1CCCCC1c1nc(N(C)C)ncc1I.Cl (stereo not given)  -21.57%
23. CN(C)S(=O)(=O)N1CCO[C@H]2[C@H](Oc3cccnc3)CC[C@@H]21.O=C(O)C(F)(F)F  -23.12%
24. CC(C)N(C)Cc1cnc2n1CCN(S(=O)(=O)c1ccccc1)C2.O=C(O)C(F)(F)F  -26.7%
25. CS(=O)(=O)NC[C@H]1OC[C@H]2CN(Cc3ccsc3)CC[C@H]21.O=C(O)C(F)(F)F  -31.27%
